# Laboratory results as given in the supplement of paper PMC6555819.
# How the values were obtained:
# Assay in all cases: PBM binding z-score (relative to random genomic background probes); higher = stronger binding; sequences stand for … in GC…GCGATTGACAGCGTAGAATGAAGG
# [1] = test system: FXR:RXRa (NR concentration 270 nM, RXRa partner concentration 90 nM)
# In short: (§1)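 Binding z-scores were set against random background probes. The data came from custom Agilent 4×180K protein-binding microarrays carrying double-stranded probes with 34-nt variable regions, incubated 1 h with ligand-free nuclear receptor dimers. Partner-specific antibodies detected binding, and scanned fluorescence was regression-normalized.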
# [2] = test system: LXRa:RXRa (NR concentration 270 nM, RXRa partner concentration 90 nM)
# In short: as §1
# [3] = test system: LXRa homodimer (NR concentration 270 nM)
# In short: as §1
# [4] = test system: LXRb:RXRa (NR concentration 270 nM, RXRa partner concentration 90 nM)
# In short: as §1
# [5] = test system: LXRb homodimer (NR concentration 270 nM)
# In short: as §1
# [6] = test system: PPARa:RXRa (NR concentration 270 nM, RXRa partner concentration 90 nM)
# In short: as §1
# [7] = test system: PPARg:RXRa (NR concentration 180 nM, RXRa partner concentration 90 nM)
# In short: as §1
# [8] = test system: PPARg:RXRa 270nM:90nM, anti-RXR (NR concentration 270 nM, RXRa partner concentration 90 nM)
# In short: as §1
# [9] = test system: PPARg:RXRa 30nM:10nM, anti-RXR (NR concentration 30 nM, RXRa partner concentration 10 nM)
# In short: as §1
# [10] = test system: PPARg:RXRa 90nM:30nM, anti-RXR (NR concentration 90 nM, RXRa partner concentration 30 nM)
# In short: as §1
# [11] = test system: PPARg:RXRa DBDmut IVT, anti-RXR (DBD mutation: RXRa K156A/R161A, NR concentration 270 nM, RXRa partner concentration 90 nM)
# In short: as §1
# [12] = test system: PPARg:RXRa IVT, anti-PPARg (NR concentration 270 nM, RXRa partner concentration 90 nM)
# In short: as §1
# [13] = test system: PPARg DBDmut:RXRa IVT, anti-PPARg (DBD mutation: PPARg1 K132A/R137A, NR concentration 270 nM, RXRa partner concentration 90 nM)
# In short: as §1
# [14] = test system: PPARg DBDmut IVT, anti-PPARg (DBD mutation: PPARg1 K132A/R137A, NR concentration 270 nM)
# In short: as §1
# [15] = test system: PPARg homodimer (NR concentration 180 nM)
# In short: as §1
# [16] = test system: PXR:RXRa (NR concentration 270 nM, RXRa partner concentration 90 nM)
# In short: as §1
# [17] = test system: PXR homodimer (NR concentration 270 nM)
# In short: as §1
# [18] = test system: RARa:RXR (NR concentration 270 nM, RXRa partner concentration 90 nM)
# In short: as §1
# [19] = test system: RARa homodimer (NR concentration 270 nM)
# In short: as §1
# [20] = test system: RARb:RXRa (NR concentration 270 nM, RXRa partner concentration 90 nM)
# In short: as §1
Sequence,PBM binding z-score [1],PBM binding z-score [2],PBM binding z-score [3],PBM binding z-score [4],PBM binding z-score [5],PBM binding z-score [6],PBM binding z-score [7],PBM binding z-score [8],PBM binding z-score [9],PBM binding z-score [10],PBM binding z-score [11],PBM binding z-score [12],PBM binding z-score [13],PBM binding z-score [14],PBM binding z-score [15],PBM binding z-score [16],PBM binding z-score [17],PBM binding z-score [18],PBM binding z-score [19],PBM binding z-score [20]
CCTACTGGGCCAAAGGTCATTGAATCCAATGCTC,4.76,5.09,3.62,4.91,0.849,6.45,11.2,9.74,10.1,10.8,5.12,6.72,-0.082,0.0276,3.57,5.26,1.68,5.79,0.758,4.52
TCATATATGTAATACAGGTGAAAGTCGGCATCTA,0.656,0.799,0.168,0.857,0.395,2.14,2.09,3.12,3.65,3.4,2.42,2.27,1.39,1.75,0.745,0.801,0.494,1.41,0.947,0.42
ATACAAAGGTGATCGTGAGGTCGTTGATACTAAC,2.64,2.6,0.941,1.91,0.00532,2.76,1.87,1.95,0.554,1.27,1.15,2.15,1.05,0.894,1.53,4.07,1.38,3,1.26,2.54
AGAACGAGGGCACGCTGAGTTGTTAGCAGAGTAG,0.878,0.882,-0.742,0.17,-1.13,2.18,1.94,1.79,0.32,1.16,4.03,3.92,0.505,0.0717,-0.208,0.851,-0.39,0.724,-0.521,2.62
TCTTGTACATCAAGCAGGTTAAGAAAGCCTGAGT,0.785,0.852,-0.0231,0.861,0.106,1.05,-0.153,1.37,3.03,2.18,1.65,0.61,0.553,1.57,0.286,0.6,0.247,0.598,-0.095,0.538
CCTCGGAGGACAACAGGAAGTCAGAGCTGCCAGA,-0.229,-0.454,-0.458,-0.667,-0.823,-0.671,0.123,-0.726,-1.03,-1.13,-0.28,-0.806,-1.35,-1.22,0.0465,-0.665,-0.485,-0.454,0.0942,0.863
CCTTACGGGTCACTCCAGGTTATCGCATCGGAGT,4.86,7.44,2.05,5.17,0.292,4.26,3.02,3.76,0.874,2.38,2.41,3.83,-0.0167,-0.117,1.35,4.65,0.118,3.01,0.208,3.55
AGTCAAAGCTCATCTAGGTAACGTAAGATATGCT,-0.387,-0.578,-0.275,-0.318,-0.689,0.0609,0.604,0.302,-0.0105,0.0855,0.59,1.71,0.357,0.493,-0.497,-0.42,-0.351,-0.0294,-0.0154,-0.0836
CCTCGGAGGCCAACAGGAGGTCAGAGCTGCCAGA,1.54,2.49,1.48,1.58,-0.663,2.29,0.0544,0.339,-0.921,-0.26,-0.0138,0.518,-0.818,-1.87,1.58,2.35,0.122,2.83,0.23,2.98
AGAATGAGGTTATACCTAGATCAGGGAAGAAAGT,1.65,1.87,-0.0251,1.31,-0.249,3.15,1.77,1.63,0.532,1.09,2.11,2.02,1.05,0.686,0.0294,0.87,0.227,1.44,-0.0854,1.19
CGTCCAAGGTCATAGGAGGTCAGTGACGACAGAT,7.82,7.6,4.84,6.12,0.978,6.02,5.6,5.9,2.05,4.62,3.6,4.57,0.237,0.133,5.09,6.69,4.69,6.08,2.29,5.44
CCTTCTGGGCCATCAGGTCATTGATATCAACGTT,1.65,1.19,0.846,1.44,0.0435,2.69,2.21,3.33,1.09,2.63,4.77,5.03,0.4,0.236,1.37,1.64,0.618,2.31,0.159,2.28
GCAGCCAGGTGAAACGCAGGTAACTCAGGGTGGC,-0.375,-0.533,-0.628,-0.952,-1.52,0.132,0.166,-0.353,-0.793,-0.229,1.32,1,-1.26,-1.53,-1.44,-0.698,-1.29,0.121,-2.03,0.362
CCTACTGGGCCAAAGTTCATTGATTCCAATGCTC,2.2,3.36,4.36,2.6,0.0133,5.47,10.9,9.53,9.33,11.8,4.73,6.06,-0.1,-0.115,4.94,4.5,8.31,2.99,0.508,3.13
